Experimental data reported in PubChem BioAssay (EPA / NIEHS).
Several values for one entry are separate records, joined by “and”; a condition that tells them apart may be missing. Equal entries are not always repeated. Results filed as inconclusive are left out. The source holds several records for some structures; these can differ, active in one and inactive in another. Activity calls are given as the source filed them. The calls were made as follows: active = hit-call score of the fitted dose curve at least 0.9, where 1 is the maximum; inconclusive = response in the unintended direction; inactive = score below 0.9.

Biological target: human Constitutive Androstane Receptor (CAR), NR1I3 (gene 9970) (UniProt Q14994)
Experiment: NVS_NR_hCAR_Antagonist: NovaScreen (NVS) Nuclear Receptor Binding Assay for human Constitutive Androstane Receptor Antagonism (CAR) (AID 2283344)
Description: NVS_NR_hCAR_Antagonist is a biochemical, single-readout assay that uses extracted gene-proteins in a cell-free assay. Measurements were taken 1 hour after chemical dosing in a 384-well plate.NVS_NR_hCAR_Antagonist is one of one assay component(s) measured or calculated from the NVS_NR_hCAR_Antagonist assay. It is designed to make measurements of fluorescent resonance energy transfer, a form of binding reporter, as detected with fluorescent resonance energy transfer signals by Time-Resolved Fluorescence Resonance Energy Transfer (TR-FRET) technology.Data from the assay component NVS_NR_hCAR_Antagonist was analyzed into 1 assay endpoint. This assay endpoint, NVS_NR_hCAR_Antagonist, was analyzed in the positive analysis fitting direction relative to DMSO as the negative control and baseline of activity. Using a type of binding reporter, loss-of-signal activity can be used to understand changes in the binding as they relate to the gene NR1I3. Furthermore, this assay endpoint can be referred to as a primary readout, because the performed assay has only produced 1 assay endpoint. To generalize the intended target to other relatable targets, this assay endpoint is annotated to the nuclear receptor intended target family, where the subfamily is non-steroidal.
Binding assays used specific radioligands (tritiated, iodinated) with non-radioactive competitive displacement ligands in agonist or antagonist protocols (as indicated) and various reference compounds and inhibitors to titrate specific binding to receptors and transporters. Most enzyme assays (CYPs, kinases, phosphatases, proteases, HDACs) used recombinant protein and specific substrates (fluorescence mostly, some colorimetric and radioactive) and inhibitors, followed by a biochemical separation of substrate and product. All assays for the biochemical HTS were initially run in duplicate at a single concentration (10 uM for CYP450 assays and 25 uM for all others). […] Each assay was run with positive and negative controls, and concurrent controls on every plate. The follow-up (secondary) screen tested active chemical-pairs in concentration series, as well as a few additional assays not tested in the primary screen, some selected negative inactives, and several cases re-run in the concentration series for confirmatory purposes.

Sequence of human Constitutive Androstane Receptor (CAR), NR1I3 (gene 9970) (Q14994 whole entry, looked up): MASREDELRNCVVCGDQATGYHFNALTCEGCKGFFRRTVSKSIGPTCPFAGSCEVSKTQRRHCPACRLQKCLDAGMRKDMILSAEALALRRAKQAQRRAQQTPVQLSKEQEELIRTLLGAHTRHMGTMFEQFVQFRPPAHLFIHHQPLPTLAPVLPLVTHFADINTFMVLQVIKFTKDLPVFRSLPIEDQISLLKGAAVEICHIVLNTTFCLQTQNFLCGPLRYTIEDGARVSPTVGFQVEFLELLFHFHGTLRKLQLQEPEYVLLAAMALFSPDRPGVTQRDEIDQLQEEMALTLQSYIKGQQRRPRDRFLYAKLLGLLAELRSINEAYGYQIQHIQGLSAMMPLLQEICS

| Structure (SMILES) | outcome | AC50 |
| --- | --- | --- |
| CC(C)(C)C(O)C(Oc1ccc(Cl)cc1)n1cncn1 (stereo not given) | inactive |  |
| COP(=S)(OC)Oc1ccc([N+](=O)[O-])cc1 | inactive |  |
| COc1nn(CSP(=S)(OC)OC)c(=O)s1 |  | 18.3 µM (active) |
| CC[C@H](C)[C@H]1O[C@]2(C=C[C@@H]1C)C[C@@H]1C[C@@H](C/C=C(\C)[C@@H](O[C@H]3C[C@H](OC)[C@@H](O[C@H]4C[C@H](OC)[C@@H](O)[C@H](C)O4)[C@H](C)O3)[C@@H](C)/C=C/C=C3\CO[C@@H]4[C@H](O)C(C)=C[C@@H](C(=O)O1)[C@]34O)O2 (tested in a mixture with another compound) |  | 10.1 µM (active) |
| CNC(=O)/C=C(\C)OP(=O)(OC)OC | inactive |  |
| CCCN(CCOc1c(Cl)cc(Cl)cc1Cl)C(=O)n1ccnc1 |  | 32 µM (active) |
| O=[N+]([O-])c1c(Cl)c(Cl)c(Cl)c(Cl)c1Cl | inactive |  |
| Cc1cc(C)nc(NC(=O)NS(=O)(=O)c2ccccc2C(=O)OC2COC2)n1 | inactive |  |
| O=C(O)CCCOc1ccc(Cl)cc1Cl | inactive |  |
| Oc1ccc(Cl)cc1Cc1ccccc1 | inactive | 9.68 µM (active) and 25.2 µM (active) and 25 µM (active) |
| CN1CSC(=S)N(C)C1 | inactive |  |
| CCOc1nc(NC)nc(NC(=O)NS(=O)(=O)c2ccccc2C(=O)OC)n1 | inactive |  |
| CCOCN(C(=O)CCl)c1c(C)cccc1CC |  | 13.9 µM (active) |
| CNC(=O)Oc1ccccc1OC(C)C | inactive |  |
| O=S1OCC2C(CO1)C1(Cl)C(Cl)=C(Cl)C2(Cl)C1(Cl)Cl (stereo not given) | inactive |  |
| CCCN(CCC)c1c([N+](=O)[O-])cc(C(F)(F)F)cc1[N+](=O)[O-] | inactive |  |
| N#Cc1c(Cl)c(Cl)c(Cl)c(C#N)c1Cl | inactive |  |
| O=C1c2ccccc2C(=O)N1SC(Cl)(Cl)Cl | inactive |  |
| CC1(C)C(C=C(Cl)Cl)C1C(=O)OC(C#N)c1ccc(F)c(Oc2ccccc2)c1 (stereo not given) | inactive |  |
